In the library only some 3.3% were active in any assay of this set; here they are far more common.
RE007 growth inh: less growth of the S. pombe RE007 Vpr strain | actives 0.21% (n = 360,000) | S. pombe RE007 Vpr strain, BacTiter-Glo ATP luminescence, 24 h | Potency, µM (titrated, usually from 92.2 µM), for the others: at the highest dose activity change, negative = less growth, actives largely listed as inhibitors; active = well fitted falling curve with a large enough effect; inconclusive = small, poorly fitted or top-dose-only effect; inactive = no such curve, though single readings can be large or run the other way; also: nearly all actives have a fitted effect of over 50% in size
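Fission yeast RE007 carrying one integrated HIV-1 vpr copy, seeded at OD 0.01 in PMG+AL medium with 23 nL pinned compound. Grown 24 h at 30 degrees; viability read by BacTiter-Glo luminescence after 5 min.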
Sm TGR block: inhibitors of Schistosoma mansoni thioredoxin glutathione reductase | Q962Y6 | purified TGR, DTNB reduction, TNB absorbance 405 nm | Potency, µM (series often up to 114 µM), without a hit: at the top dose activity change, negative = inhibition, hits mostly inhibitors | actives 3% (n = 360,000) | AID 485364; also: nearly all actives have a fitted effect of over 60% in size
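TGR 20 nM + NADPH 100 uM (dispensed conc.), cpd preinc 15 min RT; start with NADPH (500 uM addition) then DTNB (15 mM addition). Kinetic TNB absorbance, 405 nm filter. Four-parameter Hill fit across titration.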
Tb PYK inh: T. brucei pyruvate kinase inhibition. TbPYK enzyme, Kinase-Glo Plus ATP luminescence, 45 min. Potency, µM (highest dose often 76.8 µM), for the others: at the highest dose activity, negative = inhibition, actives largely listed as inhibitors. actives 0.12% (n = 410,000). AID 624173; also: nearly all actives have a fitted effect of over 50% in size
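ADP (130 uM final) triggers the TbPYK reaction after compound addition; incubation is 45 min at room temperature. Kinase-Glo Plus is then added and luminescence imaged. Normalized data are fitted to concentration-effect curves.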
Giardia FBPA inh: blocks Giardia fructose-bisphosphate aldolase activity | Potency, µM (titrated, usually from 59.6 µM), for inactives: top-dose activity, negative = inhibition, actives largely listed as inhibitors | AID 2451 | purified Giardia FBPA | actives 0.71% (n = 290,000); also: nearly all actives have a fitted effect of over 55% in size
Target sequence (A8B2U2 whole entry, looked up): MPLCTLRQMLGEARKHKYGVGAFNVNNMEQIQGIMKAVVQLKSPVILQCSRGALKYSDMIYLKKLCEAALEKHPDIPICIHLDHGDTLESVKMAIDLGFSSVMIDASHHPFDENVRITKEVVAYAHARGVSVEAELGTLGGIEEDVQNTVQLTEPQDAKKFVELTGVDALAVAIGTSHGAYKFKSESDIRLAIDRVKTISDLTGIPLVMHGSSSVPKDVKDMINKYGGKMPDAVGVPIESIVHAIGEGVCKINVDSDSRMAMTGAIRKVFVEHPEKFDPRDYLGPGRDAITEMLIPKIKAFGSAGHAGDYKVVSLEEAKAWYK
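Giardia FBPA (40 nM reagent) was preincubated 10 min at RT with compound (up to 57.5 uM final), then substrate plus GAPDH/TPI/NAD/arsenate coupling system with diaphorase/resazurin was added; resorufin fluorescence (525/598 nm) was read after 20 min.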
LmPK inh: blocks Leishmania mexicana pyruvate kinase activity. Potency, µM (series often up to 57.5 µM), for the others: at the top dose activity change, negative = inhibition, hits mostly inhibitors. Q27686. actives 0.37% (n = 290,000). purified LmPK, Kinase-Glo ATP luminescence, 1 h. AID 1721
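Purified LmPK (0.1 nM) converted ADP (0.1 mM) to ATP with PEP (0.5 mM) in imidazole buffer pH 7.2 with KCl and MgCl2, 1 h at room temperature. ATP was read by Kinase-Glo luminescence; data normalized to uninhibited and no-enzyme controls.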
* marks the source's active call; other numbers are inactive results; u = inconclusive; x = no result given; [ ] = dose if it differs, or a comment. Unless noted, calls follow the shape of the dose curve; as a rule, active = well fitted curve in the direction sought with a large enough effect; inconclusive = small, poorly fitted or top-dose-only effect, or another doubt; inactive = no such curve, though single readings can be large; an effect the other way counts as inactive or inconclusive. % is scaled to controls: 0 for no effect and ±100 for the full control effect; potency is read from the fitted curve at half-maximal effect.

SMILES	RE007 growth inh	Sm TGR block	Tb PYK inh	Giardia FBPA inh	LmPK inh
CC(=O)c1ccccc1Oc1nc(CN2CCOCC2)nc2scc(-c3cccs3)c12	16%	45µM*	6%	16%	5%
COc1ccc2c(c1)C(=O)[C@H](OC(=O)NCCOc1ccccc1)[C@@H](c1ccc(OC)c(Br)c1)O2	x	x	x	0%	x
CCN1C[C@@H]2[C@@H]3C(=O)N(C)C(=O)[C@@H]3[C@](Cc3ccccc3)(C1=O)N2C(=O)c1ccc(C)cc1	6%	x	0%	x	x
CN1CCN(C(c2ccc(C(F)(F)F)cc2)c2ccc3cccnc3c2O)CC1 (stereo unspecified)	-9%	0.32µM*	38%	-26%	0%
CCOC(=O)C1CCCN(C2CC(=O)N(c3ccc(C)c(C)c3)C2=O)C1 (stereo unspecified)	28µM*	45µM*	-7%	0%	3%
COc1ccc(CCNc2oc(COc3ccccc3F)nc2C#N)cc1	-2%	-16%	0%	-5%	-1%
CCOc1ccc(OCC(=O)OCn2c(SC)nnc(C)c2=O)cc1	22%	10%	-13%	1%	-1%
O=C(COC(=O)CCc1ccccc1)NCc1ccc2c(c1)OCO2	0%	x	0%	x	x
CN(C)c1ncc2nc(-c3ccc(F)cc3)c(=O)n(CCC#N)c2n1	x	x	0%	0%	x
CCOC(=O)C1CCN(C(=O)COC(=O)c2cc(-c3cccs3)nn2-c2ccccc2)CC1	0%	5%	1%	x	x
CCOc1ccc(NC(=O)CSc2ccc(-c3ccco3)nn2)cc1	40%	u	-15%	x	-3%
N#Cc1ccc(/C=C/C(=O)c2cccnc2)cc1	45µM*	28µM*	u	-6%	-4%
O=[N+]([O-])c1cccnc1N1CCCNCC1	-10%	50µM*	-13%	3%	-11%
O=C(Nc1cccc(N2C(=O)C=CC2=O)c1)c1cccs1	x	0.4µM*	x	x	x
O=C(CCN1C(=O)C2CCCCC2C1=O)N1CCN(S(=O)(=O)c2cccc(F)c2)CC1 (stereo unspecified)	-2%	56µM*	1%	x	x
COc1ccc(OCc2nnc(SCC(=O)NCc3ccco3)o2)cc1	-4%	1%	-4%	-4%	-5%
COc1ccc(-n2nc3c(c2NC(=O)CBr)CSC3)cc1	20%	40µM*	-7%	26%	0%
O=C(NCC(c1ccco1)S(=O)(=O)c1cccs1)c1c(F)cccc1F (stereo unspecified)	x	0.71µM*	0%	x	x
COc1ccc(N2CSC3=C(C#N)C(c4cccs4)CC(=O)N3C2)cc1 (stereo unspecified)	-15%	22µM*	-5%	0.5µM*	12%
Cc1ccc(NC(=O)CSc2nnc(-c3ccco3)o2)cc1	-4%	79µM*	-15%	-13%	1%
O=C(NCc1ccco1)/C(=C/c1ccccc1)NC(=O)c1ccco1	15%	4%	0%	7%	-3%
Cc1cc(C)nc(SCc2csc(N)n2)n1	13%	u	-24%	-15%	-1%
Cc1ccc(-n2c3c(cc(C(=O)NCc4ccco4)c2=O)C(=O)CC(C)(C)C3)cc1	0%	22µM*	-1%	1%	2%
CCSc1oc(-c2ccco2)nc1S(=O)(=O)c1ccc(C)cc1	-1%	40µM*	1%	5%	0%
CCOc1cc(/C=C2\CN(C)C/C(=C\c3ccc(O)c(OCC)c3)C2=O)ccc1O	-7%	13µM*	-10%	u	-7%
SMILES	RE007 growth inh	Sm TGR block	Tb PYK inh	Giardia FBPA inh	LmPK inh
CC1COCC(C)N1C1=C(Cl)C(=O)c2ccccc2C1=O (stereo unspecified)	40µM*	x	22µM*	x	x
NC(=O)c1ccc(N=Cc2ccc([N+](=O)[O-])s2)cc1	40µM*	14µM*	-14%	u	1%
Cc1c(NC(=O)c2ccc(-c3cccc([N+](=O)[O-])c3)o2)cccc1-c1nc2cc(Cl)ccc2o1	x	35µM*	-4%	x	x
c1ccc(-c2n[nH]c(-c3ccccn3)n2)cc1	-27%	5%	-7%	-18%	u
CCOC(=O)N1CCC2(CC1)C(C#N)=C(N)Oc1c2c(C)nn1-c1cccc(Cl)c1	-3%	1.1µM*	-6%	-12%	-3%
COC1=CC(=O)C(O)=C/C1=C\C=C\c1ccccc1	x	x	x	22µM*	x
Cc1ccc(N(CC(=O)NC2CCCCC2)C(=O)CNC(=O)c2cccs2)cc1	-13%	-1%	3%	4%	4%
Cc1c(NC(=O)/C(C#N)=C/c2ccc(-c3ccccc3Cl)o2)c(=O)n(-c2ccccc2)n1C	-7%	1%	-5%	0%	1%
O=C(CSc1nnc(-c2ccncc2)n1Cc1ccco1)Nc1cccc(O)c1	-11%	-10%	1%	-2%	-1%
O=C(Nc1ccc2oc(-c3cccnc3)nc2c1)c1ccc([N+](=O)[O-])o1	-6%	x	-3%	1%	2%
CCOC(=O)C1=C(CS(=O)(=O)c2ccc(F)cc2)NC(=O)NC1c1ccc(O)c(O)c1 (stereo unspecified)	4%	-24%	2%	u	u
COc1ccc(NC(C)=O)cc1NC(C)C(=O)Nc1ccccc1F (stereo unspecified)	5%	7%[11.4 µM]	-9%	-10%	1%
CCN1CCN(C(c2cccc(F)c2)c2c(O)cc(C)n(Cc3ccco3)c2=O)CC1 (stereo unspecified)	x	5µM*	5%	x	x
Cc1ccc(NC(=O)C2C3C=CC(O3)C2C(=O)O)cc1C (stereo unspecified)	-18%	-31%	4%	-3%	3%
CC(C)C[C@H](NC(=O)NCc1ccccc1Cl)C(=O)O	5%	7%	-3%	11%	-1%
CN(C1CCCCC1)S(=O)(=O)c1ccc2c(c1)c(=O)c(C(=O)N1CCc3ccccc3C1)cn2C	7%	6%	-2%	4%	7%
Cn1cccc1/C=N/N1CCN(c2ccccc2)CC1	-21%	45µM*	-14%	u	0%
CCOc1ccc(NS(=O)(=O)c2ccc(C(=O)N3CCCC3)cc2)cc1	3%	-8%	2%	x	x
CCOc1nc(OCC)c2[nH]c(C(=O)O)c(Br)c2n1	-1%	x	4%	x	x
CCCCc1nc(S(=O)(=O)c2ccc(Cl)cc2)c(N2CCOCC2)o1	13%	7.9µM*	0%	5%	-2%
Cc1cc(C)c(S(=O)(=O)N/N=C/c2ccc([N+](=O)[O-])o2)c(C)c1	-26%	7.1µM*	-16%	u	4%
C=C1C(=O)[C@@]23[C@H](O)C[C@@H]4C(C)(C)CC[C@H](O)[C@@]4(C)[C@@H]2CC[C@@H]1[C@H]3O	3%	20µM*	-3%	-3%	0%
CNC(=S)N/N=C(\C)c1ccc(C(C)(C)C)cc1	0%	3%	4%	-3%	1%

Screens as filed in PubChem.
